{
  "source": "PubChem BioAssay AID493201",
  "about": "(National Center for Advancing Translational Sciences (NCATS), 2011)",
  "note": "Records with an inconclusive call do not appear. A call without a number means that no potency is given here. Activity calls are given as the source filed them. Calls follow the shape of the dose curve; as a rule, active = well fitted activation curve with a large enough effect; inconclusive = small, poorly fitted or top-dose-only effect; inactive = no such curve, though single readings can be large or run the other way. Potency is read from the fitted curve at half-maximal effect.",
  "data": [
    {"assay": "qHTS Assay for Identifying a Potential Treatment of Ataxia-Telangiectasia: Secondary assay (no NCS) hit validation;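 also: phosphorylated KAP1 signal as a proxy for ATM-like kinase activity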", "settings": "A-T patient fibroblasts, AlphaLISA, no DNA damage added, 90 min; series mostly up to 76.9 µM", "procedure,_shortened": "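hTERT-immortalized A-T patient fibroblasts (F2112), 500 cells/well, exposed to compounds at up to 76.7 uM final without NCS at 37C. KAP-1 phosphorylation measured by AlphaLISA after lysis and 6 h detection at 25C.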", "values": [
      {"smiles": "Cc1cccc(C)c1NC(=O)COC(=O)c1cc(=O)c2ccccc2o1", "Potency": "inactive"},
      {"smiles": "O=C1C(Cl)=C(Nc2ccc3cn[nH]c3c2)C(=O)c2ccccc21", "Potency": "1.3 µM (active)"},
      {"smiles": "N#CCN1C(=O)C(=O)N(Cc2cccc(Cl)c2)C1=O", "Potency": "inactive"},
      {"smiles": "CN(C)c1cc(Nc2ccc(O)cc2)c([N+](=O)[O-])c2nonc12", "Potency": "inactive"},
      {"smiles": "CCn1c(SCc2cccc(F)c2)nnc1-c1ccncc1", "Potency": "inactive"},
      {"smiles": "COc1ccc(NCc2cc(=O)oc3cc(NC(C)=O)ccc23)cc1", "Potency": "inactive"},
      {"smiles": "NC(=O)C1CCN(Cc2nc3cc(C(F)(F)F)ccc3c(=O)[nH]2)CC1", "Potency": "inactive"},
      {"smiles": "NCC(=O)c1cccc2ccc[n+]([O-])c12", "Potency": "inactive"},
      {"smiles": "CCOc1ccc(NC2=CC(=O)CCC2)cc1", "Potency": "inactive"},
      {"smiles": "COc1cc(/C=C2\\CCOC2=O)cc(OC)c1OC", "Potency": "inactive"},
      {"smiles": "Cc1nc(Nc2ccc(Cl)cc2)c2oc3ccccc3c2n1", "Potency": "inactive"},
      {"smiles": "O=C(O)CCCC(=O)N1N=C(c2ccccc2)CC1c1cccs1", "note": "(stereo not given)", "Potency": "inactive"},
      {"smiles": "Cc1cc(C)c2c(Cn3ccnc3)cc(=O)oc2c1", "Potency": "inactive"},
      {"smiles": "CCOc1ccccc1CNC(=O)Cn1c(=O)oc2ccccc21", "Potency": "32.8 µM (active)"},
      {"smiles": "COc1ccccc1OC(=O)Nc1ccc(Cl)cc1", "Potency": "3.28 µM (active)"},
      {"smiles": "Oc1ccc(-c2nccc(-c3ccc(F)cc3)n2)cc1", "Potency": "5.82 µM (active)"},
      {"smiles": "O=C(CNCc1cccs1)Nc1cc(S(=O)(=O)N2CCCC2)ccc1Cl", "Potency": "inactive"},
      {"smiles": "O=C(NCCCN1CCOCC1)c1ccc2c(c1)N(Cc1cccc(F)c1)C(=O)c1ccccc1S2", "Potency": "inactive"},
      {"smiles": "Cc1cc2nc3ccc(=[N+](C)C)cc-3sc2cc1N", "Potency": "inactive"},
      {"smiles": "COc1cccc(OCCc2c(C)n[nH]c2C)c1", "Potency": "inactive"},
      {"smiles": "S=c1[nH]nc(COc2ccccc2)n1/N=C/c1ccccc1Cl", "Potency": "inactive"},
      {"smiles": "CCC(=O)Nc1ccc(S(=O)(=O)c2ccc(NC(=O)CC)cc2)cc1", "Potency": "inactive"},
      {"smiles": "Cc1nnc(SCC(=O)NC(=O)Nc2ccc3c(c2)OCCO3)n1N", "Potency": "inactive"},
      {"smiles": "COc1ccc(CCNC2=NCCS2)cc1OC", "Potency": "inactive"},
      {"smiles": "O=C(CCCC(=O)N1CCCC1)N1CCCC1", "Potency": "inactive"},
      {"smiles": "CC(C)Nc1nc(Oc2ccc(=O)n(-c3ccccc3)n2)nc(N(C)C)n1", "Potency": "inactive"},
      {"smiles": "O=C1CN(C(=O)NCC(=O)N[C@H](C(=O)O)c2ccccc2)c2ccccc2N1", "Potency": "inactive"},
      {"smiles": "CC(C)c1ccc(C(C(=O)NC2CCCCC2)N(C(=O)c2ccccn2)c2cccnc2)cc1", "note": "(stereo not given)", "Potency": "inactive"},
      {"smiles": "O=C(CCCn1nnnc1CN1CCOCC1)N1CCC(c2ccc(F)cc2)C1", "note": "(stereo not given)", "Potency": "inactive"},
      {"smiles": "O=c1c(-c2ccc(Cl)cc2)c[nH]n1-c1ccccc1", "Potency": "inactive"},
      {"smiles": "CC(=O)Nc1ccc(S(=O)(=O)NCC2(N3CCOCC3)CCCCC2)cc1", "Potency": "inactive"},
      {"smiles": "O=C1C2C3C=CC(CC3)C2C(=O)N1c1cccc(Br)c1", "note": "(stereo not given)", "Potency": "inactive"},
      {"smiles": "CNC(=S)N/N=C/c1ccc2c(c1)OCCO2", "Potency": "inactive"},
      {"smiles": "CCOc1cccc(/C=C/c2ccc3cccc(O)c3n2)c1OC", "Potency": "inactive"},
      {"smiles": "CC1C(c2ccccc2)N(C)C(c2ccccc2)CC1(O)c1ccccc1", "note": "(stereo not given)", "Potency": "13 µM (active)"}
    ]}
  ]
}
